Screens from PubChem.
Shown are actives, neighbours in structure and some others; about 3.3% of the full set was active somewhere.
Jurkat NFkB inh = lowers PMA/ionomycin-induced NF-kB signal in Jurkat cells; PMA/ionomycin-induced NF-kB luciferase reporter, luminescence; 0.53% of 330,000 active; inhibition, % at 4 µM; in the data active means inhibition above about 50%
697 NFkB inh = lowers PMA/ionomycin-induced NF-kB signal in 697 B cells; inhibition, % at 4 µM; AID 435022; 697 B-cell NF-kB luciferase reporter, 16 h; 0.33% of 330,000 active; in the data active means inhibition above about 35%
esBAF inh = blocks esBAF chromatin remodeling in mouse ES cells; AID 602393; reporter increase, % at 12.5 µM; 2% of 350,000 active; Bmi1-luciferase knock-in reporter, 24 h; 100% = twice the neutral-well signal; in the data active means activation above about 40%;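 further: 0% = median of the plate's neutral control wells and 100% = double that signal; a rise in the Bmi1 reporter signal indicates esBAF inhibition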
Gli-Sufu block = blocks Gli-Sufu signaling in a luciferase reporter | inhibition, % at 5 µM | AID 588413 | 0.74% of 340,000 active | Sufu-KO-LIGHT fibroblasts, Gli luciferase reporter luminescence;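 active means inhibition above about 55%, limit read from the data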;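 further: 0% = DMSO-treated cells and 100% = wells with medium but no cells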
SMARCA2 act = activators of SMARCA2 function; MG213 cells, MMTV-luciferase reporter, dexamethasone, overnight; activation, % at 9.1 µM; 1% of 370,000 active; AID 652017; in the data active means activation above about 7.8%;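 further: 0% = vehicle wells and 100% = reference activator wells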
697 NFkB conf = inhibitors of the PMA/ionomycin-induced NF-kB reporter in 697 B cells, retest | shares compounds with 697 NFkB inh | 697 B-cell NF-kB luciferase, 16 h | inhibition, % at 4 µM | 35% of 2,000 active | AID 449746; in the data active means inhibition mostly above about 28%, no sharp cut-off; inactive means mostly below about 22%
Numbers without * were called inactive; i = inactive; · = no result shown.

SMILES	Jurkat NFkB inh	697 NFkB inh	esBAF inh	Gli-Sufu block	SMARCA2 act	697 NFkB conf
O=C(N[C@H]1CC[C@@H](CCNS(=O)(=O)c2ccc(F)cc2)O[C@H]1CO)c1cccc(F)c1	·	·	3	·	·	·
COc1ccc(-c2noc(N3CCC(C(=O)Nc4ccc(F)cc4F)CC3)n2)cc1	17	36*	-26	-5	1	35*
O=C(C[C@@H]1C[C@H]2c3cc(NC(=O)Nc4ccc(C(F)(F)F)cc4)ccc3O[C@H]2[C@@H](CO)O1)NCc1ccc(Cl)cc1	·	·	0	·	·	·
O=C(O)C1=C(C(=O)Nc2cc(C(F)(F)F)ccc2Cl)CCCC1	-3	37*	-10	-10	-1	6
O=C(C[C@H]1CC[C@H](NC(=O)CN2CCOCC2)[C@H](CO)O1)NCc1cccc(F)c1	·	·	1	·	·	·
COCCNC(=O)C[C@@H]1CC[C@@H]2[C@H](COC[C@H](O)CN2Cc2cccc(-c3ccncc3)c2)O1	·	·	-10	·	·	·
Cc1ccc(/C=C2\SC(=S)N(CCCC(=O)NC3CCCC3)C2=O)cc1	19	85*	-73	16	-8	80*
COc1ccccc1OCC(=O)NCC1CCCCC1	5	-1	·	-4	-1	·
COc1ccc(-c2[nH]nc3oc(=O)cc(C)c23)cc1	4	35*	-9	4	-1	7
COc1ccccc1CN(Cc1nc2ccccc2c(=O)[nH]1)C(=O)Nc1ccc(C)cc1	-6	-23	11	-6	2	·
CN1C(=O)c2cc(NC(=O)C3CCCC3)ccc2OC[C@H]2O[C@H](CC(=O)O)CC[C@H]21	·	·	1	·	·	·
COCCNC(=O)c1cc(-c2ccc(-c3ccccc3)cc2)nc2ccccc12	-83	i	47*	8	4	i
CC(C)(C)c1ccc(C(=O)NC(=S)NCC2CCCO2)cc1 (stereo not given)	-15	-22	·	3	2	·
CC(C)Cc1nnc(NC(=O)c2ccc(N3CCCC3=O)cc2)s1	-11	-17	20	10	-1	·
CCC(=O)N1[C@H](CO)[C@@H](c2ccc(C3=CCCC3)cc2)[C@@H]1CNC(=O)CN(C)C	·	·	-1	·	·	·
COc1cccc(C(=O)Nc2cccc(-c3nnc(-c4ccco4)o3)c2)c1	-5	-30	·	-24	0	·
CCc1nnc(NC(=O)CCC(=O)NCc2ccccc2Cl)s1	-3	7	-2	-3	-3	·
Cc1ccc(C=C2SC(=S)N(CCCC(=O)Nc3cccc(C(=O)O)c3)C2=O)cc1	·	·	-56	·	-8	·
CCc1ccc(-c2nnn(CCC(=O)OC)n2)cc1	10	52*	-58	30	-3	64*
CCCn1nc(Oc2nc(NCC)nc(NC(C)C)n2)ccc1=O	11	62*	-4	21	-5	26
COc1ccc(NC(=O)Nc2ccc3c(c2)CC(=O)N([C@@H](C)CO)C[C@H](C)[C@@H](CN(C)S(=O)(=O)c2c(C)noc2C)O3)cc1	·	·	-3	·	·	·
Cc1ccccc1N=Cc1cccc(O)c1O	-5	-17	·	5	·	·
COc1ccc(NC(=O)N(C)C[C@H]2OCCCC[C@H](C)Oc3ccc(NC(=O)C4CCCCC4)cc3C(=O)N([C@@H](C)CO)C[C@H]2C)cc1	·	·	-1	·	·	·
O=C(C[C@H]1C[C@H]2c3cc(NC(=O)c4cccnc4)ccc3O[C@H]2[C@@H](CO)O1)NCc1cccc(F)c1	·	·	-1	·	·	·
Cc1csc(NC(=O)CCc2c(C)nc3cc(-c4ccc(Cl)cc4)nn3c2C)n1	41	42*	-61	4	-7	42*
SMILES	Jurkat NFkB inh	697 NFkB inh	esBAF inh	Gli-Sufu block	SMARCA2 act	697 NFkB conf
C[C@@H]1CN([C@H](C)CO)C(=O)c2cccc(NS(=O)(=O)c3cccs3)c2O[C@@H]1CN(C)Cc1ccc(Oc2ccccc2)cc1	·	·	-5	·	·	·
Cc1ccc(C)c(OCc2ccc(C(=O)NN)o2)c1	-6	46*	·	8	-8	32*
COc1ccc(NC(=O)Nc2ccc3c(c2)CC(=O)N([C@H](C)CO)C[C@@H](C)[C@@H](CN(C)CC2CC2)O3)cc1	·	·	-2	·	·	·
Cc1ccccc1Nc1nc(Cl)c(C=O)s1	-7	35*	·	-5	-1	40*
c1cncc(-c2csc(-c3cccnc3)n2)c1	3	0	36	0	-1	·
COc1ccc(OC)c(C2CC(=O)Nc3cc(OC)c(OC)c(OC)c32)c1 (stereo not given)	-5	35*	0	24	-1	43*
C[C@H](CO)N1C[C@H](C)[C@H](CN(C)C(=O)Nc2ccc(C(F)(F)F)cc2)Oc2c(NS(C)(=O)=O)cccc2C1=O	·	·	-5	·	·	·
O=C(Cc1cccc2ccccc12)NNC(=O)c1cccs1	-3	-7	9	-1	-3	·
CO[C@@H]1CN(C)C(=O)c2ccc(NS(=O)(=O)c3cn(C)cn3)cc2OC[C@@H](C)N(CCC(F)(F)F)C[C@@H]1C	·	·	-6	·	·	·
O=C(/C=C/c1ccco1)Nc1cccc(S(=O)(=O)N2CCOCC2)c1	-13	-2	10	13	-1	·
COCC(=O)Nc1ccc2c(c1)[C@@H]1C[C@@H](CC(=O)NCCN3CCCCC3)O[C@@H](CO)[C@@H]1O2	·	·	-1	·	·	·
CN1c2ccccc2C(C)(C)C12CC(c1ccc(S(=O)(=O)N3CCCCC3)cc1)=NO2 (stereo not given)	-54	i	-3	18	6	i
Cc1ccc(N=Nc2ccc(O)c3ncccc23)cc1	·	·	·	9	4	·
Cc1ccc(C(=O)CCNc2ccc(Br)cc2)o1	-51	-76	27	-54	5	·
ClCc1nnc(-c2ccccc2)o1	5	35*	·	0	-2	29*
COc1ccc(S(=O)(=O)Nc2ccc3c(c2)CC(=O)N([C@H](C)CO)C[C@@H](C)[C@@H](CN(C)S(=O)(=O)c2cccs2)O3)cc1	·	·	4	·	·	·
COc1ccc(NC(=S)Nc2ccc3snnc3c2)cc1	-37	-30	30	-22	3	·
Cc1ccc(CNC(=O)C(=O)NCCCn2ccnc2)cc1	13	38*	·	10	-3	2
O=C(NCc1ccccc1)c1ccc(C(=O)N(C2CCCCC2)C2CCCCC2)cc1	25	35*	8	13	0	8
COc1ccc(C)cc1Nc1n[n+](-c2ccccc2)c(-c2ccc(OC)c(OC)c2OC)s1	21	2	-6	20	1	·
C[C@H](CO)N1C[C@H](C)[C@H](CN(C)C)OCCCC[C@H](C)Oc2ccc(NC(=O)Cc3ccccc3)cc2C1=O	·	·	-2	·	·	·
COc1ccc(-c2noc(CCCC(=O)NCC3CCCO3)n2)cc1 (stereo not given)	-10	41*	-38	16	-4	21
Cc1ccc(/C=C2\SC(=S)N(CCC(=O)NNC(=O)c3cccc(O)c3)C2=O)cc1	6	40*	27	3	1	12
COc1ccc(OC)c(-n2nnnc2SCC(=O)Nc2ccccc2N2CCOCC2)c1	-6	3	·	-7	-1	·
